# hNpr1 antagonist: blocks ANP-stimulated signaling of human Npr1 receptor; Potency, µM (top dose mostly 46.3 µM), for inactives: top-dose activity change, negative = inhibition, usual class: inhibitors; hit rate 1.6% among 76,000; P16066; HEK293 hNpr1 GloSensor cGMP, ANP-stimulated luminescence; calls by dose curve; further: nearly all actives have a fitted effect of over 60% in size
#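 Compound pre-incubated 30 min at room temperature on GloSensor-loaded HEK293 cells stably carrying hNpr1 and the pGS-40F cGMP biosensor. Stimulation uses hNppA at 0.1 nM final; luminescence is taken at baseline and 20 min post-agonist.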
# Luciferase inh: blocks purified firefly luciferase enzyme activity; Potency, µM (top dose mostly 115 µM), most hits filed as inhibitors; purified P. pyralis luciferase, luminescence, biochemical; P08659; hit rate 2.5% among 76,000; AID 1347043; further: nearly all actives have a fitted effect of over 65% in size
# Target sequence (P08659 whole entry, looked up): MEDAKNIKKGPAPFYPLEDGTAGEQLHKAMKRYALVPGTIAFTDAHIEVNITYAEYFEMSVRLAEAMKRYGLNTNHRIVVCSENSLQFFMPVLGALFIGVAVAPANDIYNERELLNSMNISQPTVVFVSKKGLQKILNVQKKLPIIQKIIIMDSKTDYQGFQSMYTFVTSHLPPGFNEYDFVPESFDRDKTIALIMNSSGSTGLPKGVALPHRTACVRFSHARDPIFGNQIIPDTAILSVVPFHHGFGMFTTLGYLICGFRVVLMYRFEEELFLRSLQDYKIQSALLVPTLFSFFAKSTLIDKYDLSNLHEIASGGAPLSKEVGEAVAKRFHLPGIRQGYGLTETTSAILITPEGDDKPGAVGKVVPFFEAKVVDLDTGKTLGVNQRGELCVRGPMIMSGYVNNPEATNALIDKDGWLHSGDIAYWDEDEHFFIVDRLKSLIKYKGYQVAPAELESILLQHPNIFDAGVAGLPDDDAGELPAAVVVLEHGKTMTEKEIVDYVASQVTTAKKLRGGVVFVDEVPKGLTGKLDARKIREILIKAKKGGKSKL
#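 Biochemical qHTS: compound (6-point titration) added to 10uM D-luciferin plus 10uM ATP in Tris acetate pH 7.5 buffer with Mg, Tween-20 and BSA, then purified enzyme at 10nM; light output imaged.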
# NIH3T3 tox: kills NIH 3T3 cells; NIH 3T3 viability, CellTiter-Glo ATP luminescence, 48-72 h; Potency, µM (top dose mostly 96.7 µM), inactives show at the highest dose activity change, negative = cytotoxicity, usual class: inhibitors; hit rate 4.3% among 94,000; AID 1345082; further: nearly all actives have a fitted effect of over 55% in size
#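 NIH 3T3 cells at 400 cells/well received 23 nL of compound by pintool and were incubated 48 or 72 h at 37 °C. Viability was read as ATP-coupled CellTiter-Glo luminescence.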
# HEK293 tox: kills HEK 293 cells. Potency, µM (series often up to 115 µM), without a hit: at the top dose activity change, negative = cytotoxicity, hits mostly inhibitors. hit rate 6.6% among 94,000. HEK 293 viability, ATP luminescence (CellTiter-Glo), 48-72 h. AID 1345083; further: nearly all actives have a fitted effect of over 60% in size
#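 Viability of HEK 293 cells, plated at 250 cells/well, was judged by cellular ATP after compound treatment for 48 or 72 hr. Luminescence was imaged 10 min after CellTiter-Glo addition at room temperature.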
# * = called active by the depositor; i = inactive; u = inconclusive; x = no result shown; [ ] = dose if it differs, or a comment. Only some compounds are listed: those with a hit (about 11% of all), similar ones and a draw of the others. Unless noted, the call rests on the fitted dose curve; in most records, active means well fitted curve in the direction sought with a large enough effect; inconclusive means small, poorly fitted or top-dose-only effect, or another doubt; inactive means no such curve, though single readings can be large; an effect the other way counts as inactive or inconclusive. On the % scale 0 is the no-effect control and ±100 the full control effect; potency means the concentration at half of the fitted maximal effect.
SMILES,hNpr1 antagonist,Luciferase inh,NIH3T3 tox,HEK293 tox
CN(C1CCCc2ccccc21)S(C)(=O)=O (stereo not drawn),-4%[70.6 µM],i,-15%[138 µM],-11%[172 µM]
COCc1ccc(CN2CCC(Oc3ccc(C(=O)NC4CCCC4)cc3Cl)CC2)o1,-17%,i,u,35µM*
CCN1CCN(C(=O)c2ccc3nnc(-c4cccc(C(F)(F)F)c4)n3c2)CC1,x,x,-7%,-3%
Cc1cc(C)cc(-c2ccc(CN3CCCC3C(=O)NC(C)C)cc2)c1 (stereo not drawn),x,x,u,50µM*
Cc1cccc(OCCc2noc(C3CCCN3C(=O)c3n[nH]c(=O)c4ccccc34)n2)c1 (stereo not drawn),-2%,i,u,40µM*
CN1CC(=O)N(C2CCCNC2)Cc2c1ncnc2N1CCCN(Cc2ccccc2)CC1 (stereo not drawn),x,x,-1%,-15%
CCCCCNC(=O)c1cc(-c2cccc(C(F)(F)F)c2)nc2c1cnn2C,x,x,i,i
COc1ccc(CNC(=O)N2CCOc3ccc(N(C)C)cc3C2)cc1,x,x,-30%,u
O=C(O)CCn1ncc2cc(OCC3CCN(C(=O)OC4CCCC4)CC3)ccc21,1%[70.6 µM],u,25µM*,u
Cc1ccc(NC(=O)N2C[C@@H](Oc3cccnc3)C[C@H]2C(=O)N2CCCC2)cc1C,0%,i,u,-1%
CC1=C[C@@H](CN2C(=O)C(C)=C(C)C2=O)[C@H](C(C)C)C[C@H]1Cc1nc2c(C)cccc2[nH]1,u,i,22µM*,35µM*
Cc1ccsc1C(=O)N1CCC[C@H](n2c(=O)n(CC3CC3)c3cccnc32)C1,-23%,i,u,25µM*
COc1ccc(CNC(=O)C[C@@H]2CCNC[C@@H]2Cc2cc(-c3ccc(OC)cc3)on2)cc1,-13%,i,u,40µM*
Cn1ccnc1CN1CCCC12CCN(c1ccc(C(F)(F)F)cn1)CC2,-24%,i,u,50µM*
Cc1noc(C)c1-c1cc2cc(CN(C)C)oc2c(-c2ccc([S+](C)(=O)[O-])cc2)n1,0%[70.6 µM],i,u,u
CCN1C(=O)CCN(Cc2cccc(C)c2)CC12CCOCC2,x,x,-17%,-6%
CC1=C[C@@H](CN2CCC[C@H]2CO)[C@H](C(C)C)C[C@H]1Cc1nnc(-c2cncn2C)o1,1%[70.6 µM],i,100µM*,u
Cc1cccc(C)c1OCc1cc(C(=O)N2CCCC(C(=O)c3nccn3C)C2)no1 (stereo not drawn),6%,i,-7%,u
O=C(NCCc1ccccn1)C1CCN(C(=O)c2ccc(-c3cccs3)cc2)CC1,x,x,-25%,-29%
COc1ccc(C(=O)N2CCN(C(=O)c3nnn4c3COC(c3ccc(F)cc3)C4)CC2)cc1 (stereo not drawn),-16%,i,u,u
Cc1cccc(OCCc2noc(C3CNC3)n2)c1,u,i,28µM*,28µM*
Cc1ccc(-c2cc(C(=O)NCc3cccnc3)c3c(c2)ncn3C)cn1,-3%[70.6 µM],i,100µM*,i
CN(C)c1cccc(C(=O)NC2CCN(c3cnn(C)c(=O)c3)CC2)c1,3%,25µM*,-6%,i
O=C(NCC1CC1)c1cccc(OC2CN(Cc3ccc(OC(F)(F)F)cc3)C2)c1,-11%,i,u,u
CC(C)NC(=O)c1ccc2nc(-c3cccnc3)oc2c1,x,x,-10%[138 µM],-23%[172 µM]
SMILES,hNpr1 antagonist,Luciferase inh,NIH3T3 tox,HEK293 tox
O=C(Nc1ccc2c(c1)C(=O)N1CCC[C@H]1C(=O)N2)c1cc(-c2ccc3c(c2)CCO3)n[nH]1,-2%,i,0%,0%
CCc1nc(-c2c3n(c(=O)n(Cc4cc(F)ccc4F)c2=O)CCCCC3)no1,-4%,i,-4%,1%
CCC(=O)N1CCc2c(C(=O)Nc3ccc(C)cc3)cccc21,0%,i,-24%,-23%
CN1CCN(C(=O)c2cn3cc(-c4ccc(F)cc4)sc3n2)CC1,x,x,79µM*,u
Cc1nc2cccnc2n1CC1CCCN(S(=O)(=O)c2cccc(Cl)c2)C1 (stereo not drawn),u,i,u,u
Cc1cc(NC(=O)C2CCN(c3cc(C(F)(F)F)ncn3)CC2)ccc1Br,u,i,32µM*,25µM*
CC(C)(O)C#Cc1ccc(C(=O)N2CC(=O)N(C3CCCCC3)CC(OCc3cccnc3)C2)o1 (stereo not drawn),0%,i,-6%,-3%
COC(=O)CNC(=O)C1CCN(c2nccc(Nc3ccccc3F)n2)CC1,x,x,-18%,1%
COCCCNC(=O)C1(C)CN(Cc2ccccc2)Cc2ccc(NCC(C)C)nc21 (stereo not drawn),5%[70.6 µM],i,u,89µM*
O=C(c1ccncc1)N1CC2CCC(C1)N2Cc1cccc(-c2ccsc2)c1,x,x,-25%,u
CCOC(=O)CN1C(=O)CN(C(=O)Cc2ccccc2)CCC(OC)c2ccccc21 (stereo not drawn),x,x,u,2%
CN(Cc1ccc(-c2ccccc2)cc1)C(=O)Cc1ccc(F)cc1,-24%[70.6 µM],i,35µM*,50µM*
C#CCNC(=O)c1nc2cccnc2n(C2CC2)c1=O,x,x,-25%[138 µM],-10%[172 µM]
CCN1c2cc(C(=O)Nc3cccc(Cl)c3)ccc2C(=O)N2CCCCC21 (stereo not drawn),3%,i,u,32µM*
O=C(c1ccc(Cl)cc1)N1CCN(c2nccc(Nc3ccccc3Cl)n2)CC1,x,x,u,22µM*
N#CC1CCN(C(=O)c2nc(-c3ccccc3)c3ccccn23)CC1,-3%[70.6 µM],i,u,u
CN1C[C@@H](NC(=O)c2ccc(C(C)(C)C)cc2)C[C@H]1c1nc(-c2ccncc2)no1,1%[70.6 µM],u,u,71µM*
CCC1Oc2ccc(NC(=O)Cc3ccc(OC)cc3)cc2CN(Cc2ccc3c(c2)OCO3)C1=O (stereo not drawn),-12%,i,u,22µM*
Cc1ccc(NC(=O)N2Cc3[nH]cnc3C[C@H]2c2nc(-c3ccc4ccccc4c3)no2)cc1,-26%,20µM*,u,u
CC(=O)Nc1ccc(CN(C)Cc2ccccc2C(F)(F)F)cc1,-4%[70.6 µM],i,u,89µM*
O=C1CN([S+](=O)([O-])c2ccc(F)cc2)CC(O)CN1CCOc1ccccc1 (stereo not drawn),x,x,-20%,u
Cc1nc(-c2ccccc2)n(Cc2ccccc2Cl)c(=O)c1CCO,-7%,i,45µM*,u
O=C(C1CCCC1)N1CCCC1c1nc(C2CCOCC2)no1 (stereo not drawn),23%,i,-15%,-10%
COCC(=O)N[C@@H]1C=C[C@@H](c2c(C)nn(-c3ccc(C(C)(C)C)cc3)c2C)C1,-27%[70.6 µM],u,22µM*,40µM*
CNC(=O)c1cc(C2CC2)nc2onc(C3CCCN3C(=O)NC3CCCC3)c12 (stereo not drawn),x,x,-14%,i
